# Compound activity from PubChem.
# Hits are enriched below; roughly 1.2% of the tested compounds scored in any of these assays.
# RGS7-Gao: modulates binding of RGS7 to human Galphao. P09471. Multiplexed bead flow cytometry; actives lie on both sides. binding response (% of control), % at 10 µM. hit rate 0.35% among 220,000; in the data active = binding response below about 49% or above about 150%; inconclusive = no clear call, values can overlap the other calls; inactive = in between;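 note: fluorescent Galphao held in activated GDP-AlF4 state binding bead-coupled RGS7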
# Target sequence (P09471 whole entry, looked up): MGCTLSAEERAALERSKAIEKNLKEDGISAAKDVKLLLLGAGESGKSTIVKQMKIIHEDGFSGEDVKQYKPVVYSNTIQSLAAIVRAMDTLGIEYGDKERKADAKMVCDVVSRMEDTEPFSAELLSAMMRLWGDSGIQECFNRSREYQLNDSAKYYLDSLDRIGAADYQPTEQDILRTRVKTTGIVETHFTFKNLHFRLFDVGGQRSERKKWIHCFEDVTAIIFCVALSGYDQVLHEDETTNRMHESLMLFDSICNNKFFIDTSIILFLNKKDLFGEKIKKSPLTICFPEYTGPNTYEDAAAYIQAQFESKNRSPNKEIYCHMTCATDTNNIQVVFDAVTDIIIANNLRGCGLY
# RGS16-Gao HTS: RGS16-Galphao interaction regulator (human); O15492+P09471; bead-based flow cytometry RGS16-Galphao binding, fluorescence; actives lie on both sides; binding response (% of control), % at 10 µM; hit rate 0.38% among 220,000; AID 1441;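 note: Galphao activated by GDP with aluminum fluoride before binding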
# Target sequence (O15492 whole entry, looked up): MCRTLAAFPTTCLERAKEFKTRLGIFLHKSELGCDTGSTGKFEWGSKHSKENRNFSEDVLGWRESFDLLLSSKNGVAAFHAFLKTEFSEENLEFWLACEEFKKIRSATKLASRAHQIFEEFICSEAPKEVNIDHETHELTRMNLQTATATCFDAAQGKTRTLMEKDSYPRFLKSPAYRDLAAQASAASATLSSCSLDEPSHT
# Target sequence (P09471 whole entry, looked up): as the sequence (P09471 whole entry, looked up) above
# RGS8-Gao reg: modulates binding of RGS8 to human Galphao | P09471 | multiplexed bead flow cytometry; actives lie on both sides | response (percent of control binding), % at 10 µM | hit rate 0.34% among 220,000; in the data active = response below about 60% or above about 140%; inactive = in between;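 note: Galphao activated as the GDP aluminium fluoride complex binding bead-coupled RGS8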
# Avidin bead fluor: avidin bead compound fluorescence profile | Avidin beads, compound fluorescence 488/530 nm, flow cytometry; hits give high values | fluorescence (KMESF) at 10 µM | hit rate 0.38% among 220,000; in the data active = fluorescence above about 47
# RGS4-Gao reg: human RGS4-Galphao interaction regulation; P09471; Multiplexed bead flow cytometry, RGS4-Galphao binding; actives lie on both sides; binding response (% of control), % at 10 µM; hit rate 0.33% among 220,000; in the data active = binding response below about 49% or above about 150%; inactive = in between;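 note: fluorescent Galphao activated with aluminum fluoride binding bead-coupled RGS4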
# GSH fluor: GSH bead compound fluorescence profile; GSH beads flow cytometry, compound fluorescence 488/530 nm; hits give high values; fluorescence (KMESF) at 10 µM; hit rate 0.25% among 190,000; in the data active = fluorescence above about 89;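 note: glutathione beads carrying GST-tagged Bcl family fusion proteins plus one bare bead set; values are compound well signal with DMSO vehicle wells as background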
# RGS4-Gao HTS: RGS4-Galphao interaction regulator (human). shares compounds with RGS16-Gao HTS. multiplexed bead flow cytometry, RGS–Galpha-o binding. RGS4–Galpha-o binding response, % at 10 µM. hit rate 99% among 1,600;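 note: fluorescently labeled Galpha-o bound to GDP with aluminium fluoride binding biotinylated RGS beads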
# Avidin counter: interferes with biotinylated probe binding to avidin beads; 1,700 tested, under 10 active; AID 1783; streptavidin beads, fluorescein-biotin binding, flow cytometry; inhibition, % at 10 µM; shares compounds with RGS16-Gao HTS;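 active = inhibition above 50%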;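 note: median green fluorescence of gated singlet beads compared with DMSO control wells; 0% = DMSO wells and 100% = complete loss of bead fluorescence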
# RGS8-Gao confirm: RGS8-Galphao interaction regulation, single point confirmation; bead-based flow cytometry RGS8-Galphao binding, fluorescence; actives lie on both sides; AID 1836; hit rate 3% among 1,700; shares compounds with RGS16-Gao HTS; binding response (% of control), % at 10 µM; in the data active = binding response below about 72% or above about 130%; inactive = in between;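 note: Galphao activated as GDP AlF4 complex before binding bead RGS8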
# RGS7-Gao single: RGS7-Galphao interaction regulation, single point confirmation; shares compounds with RGS16-Gao HTS; response (percent of control binding), % at 10 µM; bead-based flow cytometry RGS7-Galphao binding; actives lie on both sides; hit rate 7.8% among 1,700; in the data active = response below about 75% or above about 130%; inactive = in between;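 note: fluorescent Galphao activated with GDP and aluminum fluoride binding bead-coupled RGS7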
# RGS16-Gao conf: confirmation of regulators of human RGS16-Galphao interaction; shares compounds with RGS16-Gao HTS; bead-based flow cytometry, RGS16-Galphao binding; actives lie on both sides; response (% of control binding), % at 10 µM; hit rate 4% among 1,700; AID 1838; in the data active = response below about 74% or above about 130%; inactive = in between;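 note: Galphao activated as the GDP aluminium fluoride complex binding bead-coupled RGS16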
# RGS4-Gao single: RGS4-Galphao interaction regulation, single point confirmation. AID 1840. binding response (% of control), % at 10 µM. shares compounds with RGS16-Gao HTS. RGS4-Galphao binding, multiplexed bead flow cytometry; actives lie on both sides. hit rate 4% among 1,700; in the data active = binding response below about 74% or above about 130%; inactive = in between
# RGS19-Gao conf: RGS19-Galphao interaction regulation, single point confirmation; hit rate 5% among 1,700; bead-based flow cytometry RGS19-Galphao binding; actives lie on both sides; shares compounds with RGS16-Gao HTS; AID 1841; response (percent of control binding), % at 10 µM; in the data active = response below about 50% or above about 160%; inactive = in between;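 note: 100% = no compound control and 0% = blank background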
# An asterisk follows results filed as active; ? = inconclusive; / = no result given; [ ] = another dose, or the depositor's remark. Unless noted, the rule behind the calls is not given here.
SMILES,RGS7-Gao,RGS16-Gao HTS,RGS8-Gao reg,Avidin bead fluor,RGS4-Gao reg,GSH fluor,RGS4-Gao HTS,Avidin counter,RGS8-Gao confirm,RGS7-Gao single,RGS16-Gao conf,RGS4-Gao single,RGS19-Gao conf
Cc1cc(OC(=O)N(C)C)n(-c2ccccc2)n1,?,-15.0*,9.2*,-2,-23.1*,/,/,-0.5,100.1,85.2,94.5,92.1,71.7
CC(=O)N1N=C2C3CCN(CC3)C2C1c1ccc(F)cc1 (stereo not drawn),106.9,103.5,99.4,12,102.7,14,/,/,/,/,/,/,/
CN(C)C(=O)Oc1ccc(Cl)c2cccnc12,80.1,29.0,57.2*,2,75.2,11,75.2*,1.0,99.2,100.4,103.0,100.5,102.6
CN1Cc2c(c(C#N)c(N)n(C)c2=S)CC1(C)C,96.4,105.3,105.3,9,101.2,23,/,/,/,/,/,/,/
COC(=O)C(O)(c1ccc(NC(=S)NC(=O)c2ccc(Cl)cc2Cl)cc1)C(F)(F)F (stereo not drawn),100.7,99.5,102.7,14,102.2,9,/,/,/,/,/,/,/
Cc1nnc2ccc(N3CCN(C)CC3)nn12,111.3,451.6,144.5*[activator],5,120.9,52,120.9*,0.7,103.2,107.1,104.6,106.6,109.7
COc1ccc(C=C2C(=O)N(C)C(=O)N(C)C2=O)cc1CSc1ccccn1,95.2,101.7,95.0,15,96.5,23,/,/,/,/,/,/,/
Cc1cc(NC(=O)CCl)on1,102.2,101.7,101.7,7,99.2,11,/,/,/,/,/,/,/
COc1cc(CN=Cc2c(O)n(C(C)(C)C)c(=O)[nH]c2=O)cc(OC)c1,?,94.0,95.0,6,94.9,/,/,/,/,/,/,/,/
CC1C(c2cccs2)=[N+]([O-])C(C)(C(=O)c2cccs2)N1O (stereo not drawn),158.7*[activator],160.3,146.6*[activator],4,156.7*[activator],10,/,0.3,99.1,93.5,95.5,96.9,77.2
COc1ccc(C(=O)C2(C)N(O)C(C)C(c3cccs3)=[N+]2[O-])cc1 (stereo not drawn),96.5,95.8,102.7,4,102.2,28,/,/,/,/,/,/,/
CN1CCN(c2ccc([N+](=O)[O-])c(SCCO)c2)CC1,103.6,98.5,101.1,10,102.7,9,/,/,/,/,/,/,/
COc1cc(CC2(CCc3ccncc3)C(=O)N(C)C(=O)N(C)C2=O)cc(OC)c1OC,59.1,86.9,57.9*,4,101.4,12,101.4*,1.6,97.3,92.1,94.9,93.5,92.4
COc1ccc(C=C2C(=O)N(C)C(=O)N(C)C2=O)cc1COc1ccc(NC(C)=O)cc1,?,100.8,90.2,5,95.2,/,/,-0.4,89.3,88.6,96.6,91.7,76.9
Cc1ccc(S(=O)(=O)N2CCCCC2)cc1NC(=O)CN1CC=C(c2ccccc2)CC1,121.6,331.8,142.0*[activator],14,117.7,18,117.7*,0.4,110.5,114.2,109.8,112.3,106.9
C=CCN1CC[C@]23c4c5ccc(O)c4O[C@H]2C(=O)CC[C@@]3(O)[C@H]1C5,34.1*,54.2,57.0*,5,47.8*,14,/,-0.4,100.7,103.8,101.2,100.4,107.4
CCCCCCC[n+]1ccc(-c2cc[n+](CCCCCCC)cc2)cc1,107.2,12.9*,78.9,3,115.0,9,115.0*,1.4,106.7,102.2,106.8,103.4,102.3
COc1ccccc1/C=N/N=C(/N)N[N+](=O)[O-],112.0,110.3,100.9,16,113.2,11,/,/,/,/,/,/,/
CCN1CCN(c2ccc([N+](=O)[O-])cc2C(=O)OC)CC1,98.7,107.1,102.5,13,100.8,15,/,/,/,/,/,/,/
CC(NC1=NCCS1)c1ccccc1 (stereo not drawn),99.4,101.7,102.3,11,98.0,15,/,/,/,/,/,/,/
N/C(=N\N=C\c1ccc(O)cc1O)N[N+](=O)[O-],88.3,-23.1*,77.1,12,84.3,14,84.3*,0.2,96.5,96.1,97.9,100.4,89.5
O=C(CN1CC=C(c2ccccc2)CC1)Nc1cc(Cl)ccc1Cl,103.6,101.0,100.2,11,104.5,4,/,/,/,/,/,/,/
COC(=O)C(O)(c1ccc(NC(=O)NC2CCCCC2)cc1)C(F)(F)F (stereo not drawn),157.2*[activator],101.3,101.2,83*,174.8*[activator],19,/,1.3,97.2,58.6*,77.9,73.1*,57.5
O=C(c1c[nH]cc1-c1ccccc1)c1cccc2ccccc12,101.3,105.4,99.9,6,103.2,16,/,/,/,/,/,/,/
CN(C)C(=O)Oc1c(Cl)cc(Cl)c2ccccc12,99.0,104.2,97.8,16,106.3,11,/,/,/,/,/,/,/
CCN1CCN(C(=O)COc2ccc(S(=O)(=O)N(C)Cc3ccccc3)cc2)CC1,79.9,24.4*,76.3,2,81.7,47,81.7*,1.1,102.0,101.9,101.3,101.8,98.5
CN1C(=O)C(=Cc2c(OCc3cnc(Cl)s3)ccc3ccccc23)C(=O)N(C)C1=O,97.2,99.3,98.8,7,96.4,16,/,/,/,/,/,/,/
CCC1(CC)C(=O)N(C)C(=O)NC1=NC,?,204.1*[activator],108.0,95*,195.9*[activator],/,/,-0.2,97.7,98.2,101.9,98.7,88.9
